# Measured values as given in PubChem BioAssay (Tox21).
# Inconclusive results are not listed. Entries that show only a call come without a potency. Activity calls are given as the source filed them. Unless noted, calls follow the shape of the full dose curve.
# Target: Estrogen receptor (Homo sapiens) (UniProt P03372)
# Assay: qHTS assay to identify small molecule agonists of the estrogen receptor alpha (ER-alpha) signaling pathway using the BG1 cell line (AID 743079; active = well fitted activation curve with a large enough effect in the repeat runs; also: nearly all actives have a fitted effect of over 20% in size; also: potency is read from the fitted curve at half-maximal effect)
# Conditions: BG1Luc4E2 cells, ERE-luciferase agonist, 22 h; series mostly up to 70.3 µM
# Estrogen receptor (Homo sapiens), sequence (P03372 whole entry, looked up): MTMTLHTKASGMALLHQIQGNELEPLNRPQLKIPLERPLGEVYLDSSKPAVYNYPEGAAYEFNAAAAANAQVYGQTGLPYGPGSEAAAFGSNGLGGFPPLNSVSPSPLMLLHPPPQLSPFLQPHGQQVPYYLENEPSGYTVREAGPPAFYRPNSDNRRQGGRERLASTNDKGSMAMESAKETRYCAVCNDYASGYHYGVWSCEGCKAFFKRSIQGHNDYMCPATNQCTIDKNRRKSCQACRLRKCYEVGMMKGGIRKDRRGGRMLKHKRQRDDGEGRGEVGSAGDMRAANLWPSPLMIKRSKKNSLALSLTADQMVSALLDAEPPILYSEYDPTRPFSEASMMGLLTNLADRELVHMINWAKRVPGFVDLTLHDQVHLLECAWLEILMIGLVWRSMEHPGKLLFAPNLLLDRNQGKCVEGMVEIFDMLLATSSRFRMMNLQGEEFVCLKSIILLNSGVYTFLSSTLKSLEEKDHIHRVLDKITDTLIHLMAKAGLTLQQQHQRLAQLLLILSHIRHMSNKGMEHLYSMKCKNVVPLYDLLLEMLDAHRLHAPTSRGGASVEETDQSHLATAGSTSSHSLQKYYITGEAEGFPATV
row,Structure (SMILES),Potency
1,COC(=O)c1cccc(Cl)c1,inactive
2,CCCCCCCCCCCCCCCCCC#N,inactive
3,CCCCCc1cccc(=O)o1,inactive
4,Cc1ccc(C(=O)O)cc1[N+](=O)[O-],inactive
5,CCC/C=C(\C=O)CC,inactive
6,CSc1cnccn1,inactive
7,CC/C(C)=N\O[Si](C)(O/N=C(\C)CC)O/N=C(\C)CC,inactive
8,CCCSSCCC,inactive
9,Cc1ncc([N+](=O)[O-])n1CC(C)O (stereo not drawn),inactive
10,C[C@@H](O)C(=O)O,48 µM (active)
11,COc1ccc2c(c1)c1c3n2CCN(C)C3=NCC1,inactive
12,O=C[O][Al]([O]C=O)[O]C=O,inactive
13,C/C(CC(C)C)=N\O,inactive
14,Cn1nnc2c(C(N)=O)ncn2c1=O,inactive
15,CC(C)C1OCCN1CCOC(=O)NCCCCCCNC(=O)OCCN1CCOC1C(C)C (stereo not drawn),inactive
16,CC(C)Cn1cnc2c1c(=O)n(C)c(=O)n2C,inactive
17,O=C(NCN1CCOCC1)c1cnccn1,inactive

row,Structure (SMILES),Potency
1,CC1c2ccccc2CN1NC(=O)c1ccc(Cl)c(S(N)(=O)=O)c1 (stereo not drawn),inactive
2,CCCCOC(=O)[C@H](C)O,inactive
3,OC1OCCOC1O (stereo not drawn),inactive
4,CC(C)(C)NC[C@H](O)COc1cccc2c1CCCC2=O,inactive
5,O=C(O)CCCCCC(=O)O,inactive
6,C=CCCCCCCCCC(=O)OCCCC,inactive
7,CCOCCOCC,inactive
8,OCC1CCC(CO)CC1 (stereo not drawn),inactive
9,CCCCCCCCCCOC(C)=O,61.1 µM (active)
10,CC(C)CO,inactive
11,CC12CCC(C1)C(C)(C)C2O (stereo not drawn),inactive
12,CC(=O)OC1CCCCC1C(C)(C)C (stereo not drawn),inactive
13,CC(=O)OCC(=O)Nc1cc(C#N)cc(NC(=O)COC(C)=O)c1Cl,inactive
14,N#CCC(=O)NN,inactive
15,O=C1CCCCO1,inactive
16,CCO,inactive
17,CC1(C)[C@H]2CC[C@](C)(C2)[C@H]1O,inactive

# System: not listed separately
# Assay: qHTS assay to identify small molecule antagonists of the estrogen receptor alpha (ER-alpha) signaling pathway using the BG1 cell line (AID 743080); also: nearly all actives have a fitted effect of over 25% in size
# Conditions: BG1Luc4E2 ERE-luciferase antagonist mode, luminescence; series mostly up to 70.3 µM
# Procedure, shortened: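 Antagonist mode: compounds in DMSO were pinned onto BG1-Luc-4E2 cells alongside 17beta-estradiol agonist, incubated 21.5 h, and ERE-driven luciferase measured with ONE-Glo. Cytotoxicity was multiplexed using CellTiter-Fluor fluorescence.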
row,Structure (SMILES),outcome
1,COC(=O)c1cccc(Cl)c1,inactive
2,CCCCCCCCCCCCCCCCCC#N,inactive
3,CCCCCc1cccc(=O)o1,inactive
4,Cc1ccc(C(=O)O)cc1[N+](=O)[O-],inactive
5,CCC/C=C(\C=O)CC,inactive
6,CSc1cnccn1,inactive
7,CC/C(C)=N\O[Si](C)(O/N=C(\C)CC)O/N=C(\C)CC,inactive
8,CCCSSCCC,inactive
9,Cc1ncc([N+](=O)[O-])n1CC(C)O (stereo not drawn),inactive
10,C[C@@H](O)C(=O)O,inactive
11,COc1ccc2c(c1)c1c3n2CCN(C)C3=NCC1,inactive
12,O=C[O][Al]([O]C=O)[O]C=O,inactive
13,C/C(CC(C)C)=N\O,inactive
14,Cn1nnc2c(C(N)=O)ncn2c1=O,inactive
15,CC(C)C1OCCN1CCOC(=O)NCCCCCCNC(=O)OCCN1CCOC1C(C)C (stereo not drawn),inactive
16,CC(C)Cn1cnc2c1c(=O)n(C)c(=O)n2C,inactive
17,O=C(NCN1CCOCC1)c1cnccn1,inactive

row,Structure (SMILES),outcome
1,CC1c2ccccc2CN1NC(=O)c1ccc(Cl)c(S(N)(=O)=O)c1 (stereo not drawn),inactive
2,CCCCOC(=O)[C@H](C)O,inactive
3,OC1OCCOC1O (stereo not drawn),inactive
4,CC(C)(C)NC[C@H](O)COc1cccc2c1CCCC2=O,inactive
5,O=C(O)CCCCCC(=O)O,inactive
6,C=CCCCCCCCCC(=O)OCCCC,inactive
7,CCOCCOCC,inactive
8,OCC1CCC(CO)CC1 (stereo not drawn),inactive
9,CCCCCCCCCCOC(C)=O,inactive
10,CC(C)CO,inactive
11,CC12CCC(C1)C(C)(C)C2O (stereo not drawn),inactive
12,CC(=O)OC1CCCCC1C(C)(C)C (stereo not drawn),inactive
13,CC(=O)OCC(=O)Nc1cc(C#N)cc(NC(=O)COC(C)=O)c1Cl,inactive
14,N#CCC(=O)NN,inactive
15,O=C1CCCCO1,inactive
16,CCO,inactive
17,CC1(C)[C@H]2CC[C@](C)(C2)[C@H]1O,inactive
